Measurements from PubChem BioAssay AID1159580 (chemical genetic matrix, 2015).
Where “and” joins values, the source holds several entries; their conditions need not be identical. Equal entries are not always repeated. In all, about 5,500 compounds went through this assay and about 2,000 (36%) were called active. About 18% were inconclusive and are not listed. Cut-off read from the data, not from the text of the source: active = normalized growth mostly below about 0.91 (no sharp cut-off); inconclusive = no clear call, values can overlap the other calls; inactive = mostly above about 0.92. Some of the results follow.

Test: chemical genetic growth profiling, strain panel (AID 1159580);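 note: tested at 20 µM; growth read once vehicle control cultures reached saturation at 30 °C; 1 = growth at the plate median or of vehicle wells; lower values mean less growth of the strain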
Details: S. cerevisiae deletion strains, growth OD

Measured: normalized growth

O=C1[C@H](CCC(O)c2ccc(F)cc2)[C@@H](c2ccc(O)cc2)N1c1ccc(F)cc1 (stereo partly specified)
inactive: locus YAL013W, strain DEP1, hits give low values 0.988 | locus YAL021C, strain ccr4, hits give low values 0.999 | locus YAL026C, strain drs2, hits give low values 0.976 | locus YAL030W, strain snc1, hits give low values 0.968 | locus YBL061C, strain skt5, hits give low values 0.973 | locus YBR009C, strain hhf1, hits give low values 0.981 | locus YBR021W, strain FUR4, hits give low values 0.962 | locus YBR023C, strain chs3, hits give low values 0.979 | locus YBR171W, strain sec66, hits give low values 0.95 | locus YBR229C, strain ROT2, hits give low values 0.99 | locus YBR231C, strain swc5, hits give low values 0.976 | locus YBR279W, strain paf1, hits give low values 0.987 | locus YCL011C, strain gbp2, hits give low values 0.995 | locus YCL016C, strain dcc1, hits give low values 0.992 | locus YCL029C, strain bik1, hits give low values 0.968 | locus YCL069W, strain vba3, hits give low values 0.97 | locus YCR088W, strain abp1, hits give low values 0.967 | locus YDL005C, strain med2, hits give low values 0.956 | locus YDL035C, strain GPR1, hits give low values 0.989 | locus YDL040C, strain nat1, hits give low values 0.979 | locus YDL074C, strain BRE1, hits give low values 0.985 | locus YDL101C, strain DUN1, hits give low values 0.985 | locus YDL134C, strain PPH21, hits give low values 0.988 | locus YDL185W, strain tfp1, hits give low values 0.966 | locus YDL192W, strain arf1, hits give low values 0.977 | locus YDR001C, strain nth1, hits give low values 0.976 | locus YDR069C, strain doa4, hits give low values 0.966 | locus YDR101C, strain arx1, hits give low values 0.981 | locus YDR137W, strain rgp1, hits give low values 1.01 | locus YDR150W, strain NUM1, hits give low values 0.986 | locus YDR159W, strain sac3, hits give low values 0.931 | locus YDR162C, strain NBP2, hits give low values 1 | locus YDR195W, strain ref2 0.915 | locus YDR297W, strain sur2, hits give low values 0.988 | locus YDR318W, strain mcm21, hits give low values 0.98 | locus YDR334W, strain swr1, hits give low values 0.983 | locus YDR335W, strain msn5, hits give low values 0.959 | locus YDR388W, hits give low values 0.972 | locus YDR392W, strain spt3, hits give low values 1.03 | locus YDR502C, strain sam2, hits give low values 0.98 | locus YEL003W, strain gim4, hits give low values 0.975 | locus YEL037C, strain rad23, hits give low values 0.957 | locus YEL061C, strain CIN8 (second series), hits give low values 0.966 | locus YEL061C, strain CIN8, hits give low values 0.993 | locus YER015W, strain faa2, hits give low values 0.99 | locus YER016W, strain bim1, hits give low values 0.968 | locus YER110C, hits give low values 0.971 | locus YER111C, strain swi4, hits give low values 0.969 | locus YER155C, strain BEM2 (second series), hits give low values 0.973 | locus YER155C, strain BEM2, hits give low values 1 | locus YER167W, strain BCK2, hits give low values 0.986 | locus YFR010W, strain ubp6, hits give low values 0.951 | locus YGL078C, strain dbp3, hits give low values 0.976 | locus YGL086W, strain mad1, hits give low values 0.984 | locus YGL167C, strain pmr1, hits give low values 0.965 | locus YGL173C, strain kem1, hits give low values 0.979 | locus YGL227W, strain vid30, hits give low values 0.974 | locus YGL240W, strain doc1, hits give low values 0.978 | locus YGL248W, strain PDE1, hits give low values 0.991 | locus YGR078C, strain PAC10, hits give low values 1 | locus YGR135W, strain pre9, hits give low values 0.972 | locus YGR229C, strain SMI1, hits give low values 1.01 | locus YGR252W, strain gcn5, hits give low values 1.01 | locus YHR013C, strain ard1, hits give low values 0.951 | locus YHR027C, strain rpn1, hits give low values 0.972 | locus YHR030C, strain SLT2, hits give low values 0.983 and 0.956 | locus YHR079C, strain IRE1 (second series), hits give low values 0.96 | locus YHR079C, strain IRE1, hits give low values 0.961 | locus YHR094C, strain hxt1, hits give low values 0.977 | locus YHR129C, strain ARP1, hits give low values 0.987 | locus YHR142W, strain chs7, hits give low values 0.901 | locus YHR200W, strain rpn10, hits give low values 0.974 | locus YIL066C, strain RNR3, hits give low values 0.985 | locus YIL073C, strain SPO22, hits give low values 0.961 | locus YIL125W, strain kgd1, hits give low values 0.99 | locus YIR030C, strain dcg1, hits give low values 0.967 | locus YJL092W, strain hpr5, hits give low values 0.972 | locus YJL095W, strain BCK1 (second series), hits give low values 0.975 | locus YJL095W, strain BCK1, hits give low values 0.98 and 1 | locus YJL115W, strain asf1, hits give low values 0.983 | locus YJL129C, strain trk1, hits give low values 0.877 | locus YJL134W, strain LCB3, hits give low values 0.989 | locus YJL154C, strain vps35, hits give low values 0.974 | locus YJL164C, strain tpk1, hits give low values 0.981 | locus YJL166W, strain qcr8, hits give low values 0.952 | locus YJL168C, strain set2, hits give low values 0.965 | locus YJL187C, strain SWE1 (second series), hits give low values 0.979 | locus YJL187C, strain SWE1, hits give low values 0.975 | locus YJR043C, strain POL32, hits give low values 0.985 | locus YJR066W, strain TOR1, hits give low values 0.929
active: locus YGL253W, strain hxk2, hits give low values 0.908
